Test results from PubChem BioAssay (NCI).
Compounds without any hit were thinned out: in the full panel of roughly 83,000, 20% have a hit.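 Plates (96-well) were seeded with cells, treated with compound at one concentration, and incubated for 48 hours before percent growth was determined.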 Unmarked numbers belong to inactive results. Active and inactive are the calls of the source. The calls were made as follows: active = growth percent below 10; inactive = the rest.

Assays:
Experiment in all cases: NCI-60 one-dose screen, 48 h (100 = growth as untreated, 0 = no growth, -100 = all killed)
Conditions in all cases: 10 µM unless noted
SR leukemia = tested on: SR leukemia
RPMI-8226 leukemia = tested on: RPMI-8226 leukemia
OVCAR-8 ovarian = tested on: OVCAR-8 ovarian
OVCAR-5 ovarian = tested on: OVCAR-5 ovarian
OVCAR-4 ovarian = tested on: OVCAR-4 ovarian
SK-OV-3 ovarian = tested on: SK-OV-3 ovarian
IGROV1 ovarian = tested on: IGROV1 ovarian
OVCAR-3 ovarian = tested on: OVCAR-3 ovarian
HS 578T breast = tested on: HS 578T breast
T-47D breast = tested on: T-47D breast
BT-549 breast = tested on: BT-549 breast
MDA-MB-435 melanoma = tested on: MDA-MB-435 melanoma
SW-620 colon = tested on: SW-620 colon
MCF7 breast = tested on: MCF7 breast
HCT-116 colon = tested on: HCT-116 colon
HCC-2998 colon = tested on: HCC-2998 colon
KM12 colon = tested on: KM12 colon
NCI/ADR-RES ovarian = tested on: NCI/ADR-RES ovarian

SMILES	growth (SR leukemia)	growth (RPMI-8226 leukemia)	growth (OVCAR-8 ovarian)	growth (OVCAR-5 ovarian)	growth (OVCAR-4 ovarian)	growth (SK-OV-3 ovarian)	growth (IGROV1 ovarian)	growth (OVCAR-3 ovarian)	growth (HS 578T breast)	growth (T-47D breast)	growth (BT-549 breast)	growth (MDA-MB-435 melanoma)	growth (SW-620 colon)	growth (MCF7 breast)	growth (HCT-116 colon)	growth (HCC-2998 colon)	growth (KM12 colon)	growth (NCI/ADR-RES ovarian)
CCN1C(=S)N(c2ccccc2)C2NC(=S)N(/N=C/C=C/c3ccccc3OC)C21 (stereo not given)	8.81% (active)	13.3%	1.79% (active)	28.7%	45%	30.5%	23.8%	2.96% (active)	9.64% (active)	66.7%	9.74% (active)	-31% (active)	18.3%	16.7%	10.5%	17.2%	7.72% (active)	–
Nc1ncc(-c2ccc3ncnc(Nc4cccc(Cl)c4)c3c2)cn1	33.6%	44.5%	46.8%	26.4%	70%	-10% (active)	5.88% (active)	27.3%	16.4%	-20.1% (active)	46.5%	55.6%	91.4%	24.2%	66.4%	60.5%	67.5%	–
COc1ccc2c(c1)N(CCO)C1=C(C(=O)OC1)C2c1cccc(F)c1 (stereo not given)	16%	21.3%	11%	44.6%	51.5%	23.2%	34.5%	-16.7% (active)	34.2%	56.7%	50%	-40.6% (active)	26.9%	18.1%	4.87% (active)	4.78% (active)	15.5%	–
CC1=C2[C@@H](CC1)[C@]1(C)O[C@@](C(C)C)(C[C@H]1OC(=O)[C@H](C)O)[C@H]2OC(=O)/C=C/c1ccccc1	71.9%	65.6%	10.2%	97.9%	81.7%	83.5%	97.4%	91.1%	-2.45% (active)	57.6%	15.9%	94.2%	95.1%	–	74.2%	90.7%	93.9%	4.27% (active)
CCc1ncnc2c1ccn2C(C)c1ccc(OC)c(F)c1 (stereo not given)	16.5%	37.2%	49.2%	88.1%	54.9%	53.6%	54.9%	34.8%	69.2%	36.1%	52.4%	6.71% (active)	27.7%	33.4%	18.8%	56.6%	27.8%	–
Nc1n[nH]c2cccc(C#Cc3cccc(C(=O)Nc4cc(C(F)(F)F)cc(C(F)(F)F)c4)c3)c12	49.7%	52.6%	82.9%	75.9%	85.4%	109%	45.7%	90.6%	54.9%	73.9%	98.6%	47.6%	78.6%	65.5%	35.3%	80.3%	43.9%	–
COc1ccc(OC)c(-c2nc(SCC(=O)c3ccc(C#N)cc3)[nH]c(=O)c2C#N)c1	97.3%	114%	99.3%	89.5%	106%	78%	96.4%	89.4%	102%	117%	99.4%	100%	98.6%	100%	95%	95.9%	91.8%	–
CC1CCN(CCOc2ccc(CNc3ccc4nc(CCC5CCCCC5)[nH]c4c3)cc2)CC1	14.4%	-15.7% (active)	43.1%	59.9%	50.4%	80.4%	43.1%	66.3%	27.5%	-32.8% (active)	68.4%	-43.4% (active)	13.9%	5.38% (active)	13.7%	-50.5% (active)	44%	–
N#CC1=C(N)Oc2c(ccc3ccccc23)C1c1ccccc1 (stereo not given)	15.2%	8.06% (active)	7.27% (active)	33.8%	50.3%	12.7%	27.2%	-2.34% (active)	28.8%	63.5%	-16.5% (active)	-38.9% (active)	28.2%	11.1%	3.37% (active)	-4.65% (active)	14.7%	–
O=C1/C(=C/c2cccc(F)c2)CN(C(=O)C(Cl)Cl)C/C1=C\c1cccc(F)c1	-15.8% (active)	-31.3% (active)	-48.3% (active)	-63.6% (active)	-36.9% (active)	29.8%	-77.2% (active)	-92.2% (active)	-13.7% (active)	-26.5% (active)	-81.1% (active)	-90.2% (active)	-63.2% (active)	-46.7% (active)	-82.8% (active)	-86.5% (active)	-74.3% (active)	–
Cc1nc2sc(C(=O)Nc3cccc(Br)c3)c(N)c2cc1C(O)c1ccccc1 (stereo not given)	13.4%	11.1%	20.8%	57%	70.5%	35.6%	32.1%	8.16% (active)	21%	43.2%	53.7%	4.05% (active)	31%	21.9%	16.2%	18.2%	22.8%	–
Clc1ccc2c(NC3CCC(N4CCOCC4)CC3)ccnc2c1 (stereo not given)	55.2%	58.2%	69.1%	105%	56.7%	81.5%	131%	92.7%	83.8%	58%	67.4%	86.3%	85.4%	63.7%	47%	77.8%	96.4%	–
CCN(C)S(=O)(=O)Nc1cccc(Nc2ncnc3cc(NC(=O)CCl)ccc23)c1Cl	6.73% (active)	-6.79% (active)	2.03% (active)	-17.5% (active)	14.9%	23.4%	-7.09% (active)	-65.1% (active)	13.4%	16%	-4.04% (active)	-5.32% (active)	-53.5% (active)	-5.68% (active)	0.862% (active)	39.1%	1.71% (active)	–
COC(=O)c1cc(N=C2NC(=O)/C(=C/C=C/c3ccccc3)S2)ccc1O	27.5%	18.8%	25.6%	71%	58.9%	33.3%	37.6%	18.7%	35.3%	32.8%	48.5%	-35.6% (active)	31.4%	17.9%	18.2%	49.1%	23.1%	–
Cc1ccc(C[P+](c2ccccc2)(c2ccccc2)c2ccccc2)cc1	-3.87% (active)	-17.6% (active)	15.6%	7.45% (active)	1.45% (active)	6.84% (active)	18.7%	5.95% (active)	8.62% (active)	1.57% (active)	0.272% (active)	4.92% (active)	10.9%	10.9%	2.21% (active)	-26.4% (active)	-12.9% (active)	–
Cc1csc(Nc2nc(-c3ccccn3)nc(C(Cl)(Cl)Cl)n2)n1	53.2%	91.5%	77.7%	108%	83.6%	97.8%	82.1%	97.4%	115%	78.8%	110%	82.3%	86.3%	84.2%	75%	107%	82.8%	–
NC(=O)c1c(NC(=O)c2ccc3ccccc3c2)sc2c1CCC(=O)C2	8.41% (active)	-12.1% (active)	46.1%	74.7%	5.13% (active)	104%	42.7%	23%	49.6%	33.4%	20.9%	92.8%	14.3%	52.6%	7.15% (active)	107%	–	–
Cn1ccc(=O)c(C(=O)Nc2nsc3ccc([N+](=O)[O-])cc23)c1	55.9%	61.6%	59.3%	84%	53.4%	30.8%	27.3%	75.6%	54.7%	74.6%	69.8%	75.6%	56.5%	34.7%	56.2%	87%	65.3%	–
